# Compound activity: PubChem BioAssay, National Center for Advancing Translational Sciences (NCATS)
# 15-hLO-2 inh: blocks human 15-lipoxygenase 2 activity; O15296; purified 15hLO-2, xylenol orange hydroperoxide absorbance; Potency, µM (titrated, usually from 57.1 µM), for the others: at the top dose activity change, negative = inhibition, usual class: inhibitors; 0.56% of 110,000 active; AID 881; also: potency is read from the fitted curve at half-maximal effect; nearly all actives have a fitted effect of over 60% in size
#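 Read-out: hydroperoxide product oxidises ferrous iron, measured as xylenol orange complex via the 573-to-405 nm absorbance ratio after 30 min. Reaction: 50 nM enzyme, 15 min compound preincubation, 45 uM arachidonic acid, 90 min RT, Hepes pH 7.5 with Triton X-100.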
# IMPase cell inh: membrane-permeable compound that blocks inositol monophosphatase; CHO-M1 cells, IP1 accumulation, HTRF TR-FRET ratio; inhibition (IP1 accumulation), % at 46.1 µM; 120,000 tested, under 10 active; P97697; AID 901; active = well fitted curve in the direction sought with a large enough effect in the signal ratio, not every such curve was filed as active; inconclusive = small, poorly fitted or top-dose-only effect, or a change in a side signal; inactive = no such curve, though single readings can be large or run the other way; the % refers to the signal ratio;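 also: cells stimulated with carbachol in lithium chloride buffer; plate controls were DMSO basal wells for no effect and reference inhibitor wells for full effect; higher means more IMPase inhibition seen as more IP1 and lower FRET ratio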
# Target sequence (P97697 whole entry, looked up): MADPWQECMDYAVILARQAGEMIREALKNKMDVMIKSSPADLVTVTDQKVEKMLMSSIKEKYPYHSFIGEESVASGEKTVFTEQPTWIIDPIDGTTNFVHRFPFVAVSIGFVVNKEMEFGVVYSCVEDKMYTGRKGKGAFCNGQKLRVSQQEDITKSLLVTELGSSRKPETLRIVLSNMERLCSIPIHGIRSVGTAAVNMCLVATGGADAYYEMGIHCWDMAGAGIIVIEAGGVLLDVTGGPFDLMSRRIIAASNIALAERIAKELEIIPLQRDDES
#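 CHO-M1 cells (CHO stably expressing M1 receptor), compound up to 46 uM final, stimulated with carbachol (50 uM as added) in buffer with 50mM LiCl, pH 7.4, 30 min at 37C. Cytosolic IP1 read by TR-FRET; AC50 from Hill fits.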
# PNC assembly inh: inhibitors of perinucleolar compartment assembly; activity change (PNC), negative = inhibition, % at 10 µM; PC3M PTB-GFP, PNC prevalence imaging, 16 h; active compounds read low; 3.1% of 140,000 active; AID 2417;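 active = readout at or below -70, meaning at least 70% loss of cells showing the perinucleolar compartment, a nuclear body marking cancer cells; inconclusive = readout between -30 and a set limit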;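 also: plate controls were DMSO wells for no effect and camptothecin positive control wells for full effect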
#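 Compounds are pinned in duplicate onto adhered PC3M cells stably expressing GFP-tagged PTB and incubated 16 h at 37 C. Cells are then fixed, nuclei stained with Hoechst, and PNC-positive cells counted.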
# IMPase Li inh: cell-permeable IMPase inhibitors with lithium potentiation; CHO-M1 cells, IP1 TR-FRET (IP-One), carbachol + lithium; Potency, µM (titrated, usually from 59.4 µM), for inactives: at the highest dose activity, negative = IMPase inhibition, most hits filed as inhibitors; 0.35% of 210,000 active; AID 1457;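 also: IP1 builds up when IMPase is blocked and the TR-FRET signal falls; potency is read from the fitted curve at half-maximal effect; plate controls were basal vehicle for no effect and high inhibitor control for full effect; nearly all actives have a fitted effect of over 50% in size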
#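 IP1 accumulation measured by competitive TR-FRET in lysed CHO-M1 cells after 30 min compound exposure at 37C, with a small lithium addition to potentiate weak responses. Hill-equation AC50 from ratio and donor-channel data.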
# 12-hLO inh: blocks human 12-lipoxygenase activity; P18054; purified 12-hLO, xylenol orange hydroperoxide absorbance; Potency, µM (series often up to 57.1 µM), for inactives: at the top dose activity change, negative = inhibition, most hits filed as inhibitors; 0.12% of 150,000 active; AID 1452; also: potency is read from the fitted curve at half-maximal effect; nearly all actives have a fitted effect of over 55% in size
#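 150 nM 12hLO, 25 mM Hepes pH 7.0 + 0.01% Triton X-100; cpd preinc 15 min RT; 40 uM arachidonic acid, 30 min RT; Fe-XO 30 min; A573/A405 ratio as read-out.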
# HPGD inh: inhibitors of human 15-hydroxyprostaglandin dehydrogenase (HPGD). Potency, µM, for inactives: at the top dose activity change, negative = inhibition, hits mostly inhibitors. 4.3% of 150,000 active. P15428. purified HPGD, NADH fluorescence kinetic, PGE2 substrate. AID 894; active = well fitted inhibition curve with a large enough effect, not every such curve was filed as active; inconclusive = small, poorly fitted or top-dose-only effect, or another doubt; inactive = no such curve, though single readings can be large or run the other way; also: potency is read from the fitted curve at half-maximal effect
# Target sequence (P15428 whole entry, looked up): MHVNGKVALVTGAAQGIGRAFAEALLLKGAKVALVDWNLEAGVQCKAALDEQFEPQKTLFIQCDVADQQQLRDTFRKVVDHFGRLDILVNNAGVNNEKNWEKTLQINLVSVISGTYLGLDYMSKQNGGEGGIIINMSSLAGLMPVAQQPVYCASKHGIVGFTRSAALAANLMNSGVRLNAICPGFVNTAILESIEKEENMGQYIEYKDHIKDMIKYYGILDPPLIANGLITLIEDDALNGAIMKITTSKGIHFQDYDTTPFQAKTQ
#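 20 nM HPGD preincubated 15 min at room temperature with compound in 50 mM Tris-HCl pH 8, 0.01% Tween 20. Started with 1 mM NAD+ and 30 uM prostaglandin E2; NADH fluorescence (360/450 nm) read 5 times over 30-s intervals, last minus first.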
# Starred values were filed as active, the others as inactive; ? = inconclusive; / = no result given; ! = not confirmed by another sample; [ ] = remark or other dose. Compounds with a hit are over-represented: about 5.4% of the library has one in this group of screens. Unless noted, calls follow the shape of the dose curve; as a rule, active = well fitted curve in the direction sought with a large enough effect; inconclusive = small, poorly fitted or top-dose-only effect, or another doubt; inactive = no such curve, though single readings can be large; an effect the other way counts as inactive or inconclusive. Unless noted, % is scaled to controls: 0 for no effect and ±100 for the full control effect.
SMILES,15-hLO-2 inh,IMPase cell inh,PNC assembly inh,IMPase Li inh,12-hLO inh,HPGD inh
CCOC(=O)N/N=C/c1ccccc1-c1cc(OC)ccc1OC,/,/,/,0.5%,/,-6.9%
O=C1N/C(=N/Nc2ccccc2)S/C1=C\c1ccccc1,3.16µM*,3.2,26.9,22.4%[38.3 µM],?,10µM*
COc1cc(S(=O)(=O)N2CCOCC2)cc(C(=O)c2nccn2C)c1OC,-7.2%,-0.6,-88.0*,-2.6%[38.3 µM],6.3%,-1.0%
Cc1cc(NC(=O)CSc2ccc(-c3nc4cc(C)c(C)cc4[nH]3)cn2)no1,2.6%,3.2,16.0,11.2µM*,-3.6%,?
Cc1cc2ccccc2c[n+]1CC(O)C[n+]1cc2ccccc2cc1C,-4.0%[11.4 µM],/,/,16.7%,8.7%[11.4 µM],-12.9%
CC1=C(C#N)C(=O)NC(=O)/C1=C/c1ccc(-c2ccc(S(N)(=O)=O)cc2)o1,/,/,/,3.8%,/,/
CCCC1C2CN(C(C)C)CC=C2C(C#N)=C(N)C1(C#N)C#N (centres undefined),16.1%,-2.2,-92.3*,8.2%[38.3 µM],-16.8%,?
COc1ccc(CSc2nncn2N)cc1[N+](=O)[O-],/,/,-89.1*,-6.8%,-0.2%,-15.5%
CCOCCCNC(=O)c1ccccc1Br,0.6%,-11.8,-22.5,20.5%[38.3 µM],-0.9%,10µM*
COc1ccc(CCNC(=O)COc2ccc(-c3ccccc3)cc2)cc1OC,/,15.1,-23.0,10µM*,-0.9%,-9.2%
C=CCNC(=O)/C(=C\C=C\c1ccccc1)NC(=O)c1ccc(OCCCC)cc1,-11.8%,8.4,-104.8*,17.0%[38.3 µM],4.5%,-19.2%
CCCCc1c(O)n(-c2ccccc2)[nH]c1=O,?,/,/,-7.2%,-7.5%[0.00818 µM],-10.4%
O=C(NCc1ccco1)c1nc2c(nnn2Cc2cccc(Cl)c2)c(=O)[nH]1,/,3.3,56.9,1.4%[38.3 µM],-1.0%,0.355µM*
CC(=O)Nc1ccc(NC(=O)C(C)Oc2ccc(Cl)cc2Cl)cc1 (centres undefined),/,/,/,-1.1%,/,/
O=C(C1CCC(CNS(=O)(=O)c2cccc3nsnc23)CC1)N1CC=C(c2ccccc2)CC1 (centres undefined),5.2%,17.6,10.2,14.8%[38.3 µM],5.2%,15.8µM*
O=[N+]([O-])c1ccc(CSc2ncnc3c2ncn3[C@@H]2O[C@H](CO)[C@H](O)[C@H]2O)cc1,/,/,/,7.3%,/,-6.0%
CCc1ccc(-c2nc(NC(=O)c3ccc(OCC(=O)Nc4ccc(F)cc4)c(OC)c3)sc2C)cc1,/,?,?,7.94µM*,-1.3%,?
Cc1ccc(-c2ccc(SCC(=O)N3CCCc4ccccc43)nn2)cc1,/,-0.7,38.2,11.0%,-2.3%,-10.9%
Cc1ccc2nc(-c3cccs3)c(Nc3ccc4c(c3)OCCO4)n2c1,/,5.4,/,/,/,/
CCOC(=O)C1CCN(Cc2ccc(N(C)C)cc2)CC1,-7.6%,14.3,-27.6,22.1%[38.3 µM],-4.6%,-3.0%
CN(N=O)c1ccc(/C=C\c2ccnc3ccccc23)cc1,6.1%[11.4 µM],/,/,3.8%,-3.1%[11.4 µM],?
Cc1ccc(NC(=O)Cn2cnc3c(nnn3Cc3ccc(F)cc3)c2=O)cc1,/,/,/,0.5%,/,/
Cc1ccsc1C(=O)Nc1ccc2c(c1)OCCO2,/,-2.1,-17.5,5.7%,-0.1%,31.6µM*
Cn1c(-c2ccc3c(c2)OCO3)cnc1NCc1ccccc1,0.8%,14.4,-21.3,0.3%[38.3 µM],-2.2%,15.8µM*
CCOC(=O)C(C)Sc1nc2c([nH]c3ccccc32)c(=O)n1C (centres undefined),/,14.7,-118.9*,31.5%,-5.3%,3.3%
SMILES,15-hLO-2 inh,IMPase cell inh,PNC assembly inh,IMPase Li inh,12-hLO inh,HPGD inh
COc1ccc(Nc2nc(C)cc(C)c2C(N)=O)cc1,3.5%,11.9,17.4,-0.4%[38.3 µM],1.7%,-3.4%
COCCn1c(=O)c(-c2ccc(OC)cc2)nc2cnc(OC)nc21,1.8%,/,/,-4.1%,-0.4%,-25.2%
O=C(Nc1nc2c(s1)CCCC2)c1ccc(Br)s1,26.2%,5.2,13.8,14.2%[38.3 µM],-11.6%,20µM*
CC1CCc2sc(C(=O)OCC(=O)NCc3ccccc3)cc2C1 (centres undefined),/,-0.6,-94.4*,/,-1.1%,/
COc1cccc(/C=C/C(=O)OCC(=O)NCC2CCCO2)c1 (centres undefined),/,/,-28.2,-8.7%,4.9%,?
O=C(NC1CCCC1)c1csc2c1CCCC2,-14.2%,5.8,1.8,-5.7%[38.3 µM],-6.8%,15.8µM*
Cc1ccc(Nc2nnc(-c3ccc(C)c(S(=O)(=O)N4CCOCC4)c3)c3ccccc23)c(C)c1,/,-6.7,/,/,/,/
O=C(Cn1cnc2c(nnn2Cc2ccccc2F)c1=O)NCC1CCCO1 (centres undefined),/,6.4,?,-1.8%,-0.8%,?
COC(=O)[C@H]1C[C@@H]1[C@H](NC(C)=O)c1ccccc1,1.7%,/,/,-9.6%,5.9%,-4.2%
O=C(NCc1ccccc1)c1nc2c(nnn2Cc2cccc(Cl)c2)c(=O)[nH]1,/,19.3,-27.5,6.8%,-1.2%,2.51µM*
CCCC/C=C/C(NC(=O)CCc1ccccc1)c1ccccc1 (centres undefined),7.0%,/,-118.9*,20.2%,-1.3%,-12.0%
CCNc1ncc2nc(-c3cccs3)c(=O)n(Cc3cccc(OC)c3)c2n1,1.0%,/,/,2µM*,/,/
CN(C)c1ccnc2sc3c(SCc4ccc(Cl)cc4)ncnc3c12,/,-3.1,20.7,-14.8%,-3.1%,15.8µM*
CC1CCN(c2c(NCC3CCC(C(=O)N4CCc5ccccc5C4)CC3)c(=O)c2=O)CC1 (centres undefined),-3.0%,1.6,25.3,1.3%[38.3 µM],-1.4%,2.51µM*
O=C(NCc1cccnc1)[C@@H]1[C@@H](C(=O)O)[C@H]2CC[C@@H]1O2,-15.3%[11.4 µM],/,/,-8.1%,-2.6%[11.4 µM],-3.4%
S=P(c1ccc(N2CCOCC2)cc1N1CCOCC1)(N1CCOCC1)N1CCOCC1,-2.8%,11.0,?,-2.6%[38.3 µM],-8.0%,25.1µM*
O=C(OC[C@@H]1O[C@@](O)(COC(=O)c2cccnc2)[C@H](OC(=O)c2cccnc2)[C@H]1OC(=O)c1cccnc1)c1cccnc1,11.2%[0.0915 µM],/,/,0.0%,1.0%[0.00818 µM],-9.8%
O=C(CSc1nc2c(c(C(F)(F)F)n1)CCc1ccccc1-2)NCc1ccccc1,/,-20.2,8.3,10µM*,5.5%,?
COc1cc(OC)c2c(c1)OC1Cc3cc(OC)c(OC)cc3C2O1 (centres undefined),/,/,/,-18.3%,-1.0%[11.4 µM],-6.6%
Cc1nc2sccn2c1P(c1c(C)nc2sccn12)c1c(C)nc2sccn12,25.1µM*,2.9,-80.4*,8.8%[38.3 µM],?,3.7%
O=C(Nc1cc(-c2nc3ccccc3s2)ccc1Cl)c1ccc2c(c1)OCO2,-13.1%,-7.4,?,?,-5.4%,?
